This note sets out measurements from PubChem BioAssay (NCI).

Each structure is given as a SMILES string. Compounds without any hit were thinned out: in the full panel of roughly 83,000, 20% have a hit.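 Results are percent growth after 48 hours of single-concentration exposure. 100 means growth as in untreated cells, lower positive values show inhibition; negative values down to -100 show cell death.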 Values without a mark were called inactive. Activity calls are given as the source filed them. How the source made its calls: active means growth percent below 10; inactive means the rest.

Some test systems named below: SK-MEL-2 melanoma; EKVX NSCLC; SN12C renal; UO-31 renal; ACHN renal; CAKI-1 renal; A498 renal; CCRF-CEM leukemia; MOLT-4 leukemia; SR leukemia; RPMI-8226 leukemia; OVCAR-8 ovarian; OVCAR-5 ovarian; OVCAR-4 ovarian; SK-OV-3 ovarian; IGROV1 ovarian; OVCAR-3 ovarian; HS 578T breast; NCI/ADR-RES ovarian.
Experiment in all cases: NCI-60 one-dose screen, 48 h (100 = growth as untreated, 0 = no growth, -100 = all killed)
Settings in all cases: 10 µM unless noted

With `O=C1/C(=C\c2coc3ccccc3c2=O)c2ccccc2N1c1c(Cl)cccc1Cl`, the growth in the test on SK-MEL-2 melanoma is 85.7%; in the test on EKVX NSCLC, 33.1%; in the test with SN12C renal, 59.5%; in the test on UO-31 renal it was 42.6%; in the test with ACHN renal it was 54.6%; in the test on CAKI-1 renal, -7.88% (active). The growth was 12.6% in the test with A498 renal; 21.1% in the test on CCRF-CEM leukemia; 19% in the test on MOLT-4 leukemia; 19.5% with SR leukemia; 10.2% with RPMI-8226 leukemia; 31.6% in the test on OVCAR-8 ovarian. Moreover, the growth is 102% in the test with OVCAR-5 ovarian; 49.5% in the test on OVCAR-4 ovarian; 74.8% in the test on SK-OV-3 ovarian; 48.7% in the test on IGROV1 ovarian; 16.8% with OVCAR-3 ovarian; 27.4% with HS 578T breast. The growth with NCI/ADR-RES ovarian is 36.1%.

For `C[C@H]1c2cccc(O)c2C(O)=C2C(=O)[C@]3(O)C(O)=C(C(N)=O)C(=O)[C@@H](N(C)C)[C@@H]3[C@@H](O)[C@@H]21`, the growth is 56.1% with SK-MEL-2 melanoma; 46.7% with EKVX NSCLC; 53.6% in the test on SN12C renal; 32.6% in the test with UO-31 renal; 27.1% in the test on ACHN renal; 14% in the test with CAKI-1 renal. The growth in the test with A498 renal is 59.9%; in the test with CCRF-CEM leukemia, 39.1%; in the test on MOLT-4 leukemia, 51.5%; in the test on SR leukemia, 30%; in the test on RPMI-8226 leukemia, 27%; in the test with OVCAR-8 ovarian, 33.5%. The growth in the test with OVCAR-5 ovarian is 78.4%; in the test on OVCAR-4 ovarian, 66.8%; in the test on SK-OV-3 ovarian it was 70.2%; with IGROV1 ovarian, 21.4%; in the test with OVCAR-3 ovarian, 49%; in the test with HS 578T breast, 69.8%. Moreover, in the test with NCI/ADR-RES ovarian, the growth was 66%.

Turning to `CC1C(=O)NC2=Nc3ccccc3C(=O)NN21` (stereo unspecified), the growth is 96% in the test with SK-MEL-2 melanoma; 88.3% in the test with EKVX NSCLC; 99.7% in the test on SN12C renal; 64% in the test on UO-31 renal; 93.8% in the test on ACHN renal; 94.5% in the test on CAKI-1 renal. Besides, the growth in the test with A498 renal is 116%; in the test with CCRF-CEM leukemia, 97.3%; in the test on MOLT-4 leukemia it was 94.3%; in the test on SR leukemia it was 91.3%; in the test with RPMI-8226 leukemia, 90.3%; in the test with OVCAR-8 ovarian, 99.7%. The growth in the test on OVCAR-5 ovarian was 96.5%; with SK-OV-3 ovarian, 105%; with IGROV1 ovarian, 79.6%; in the test with OVCAR-3 ovarian, 116%; in the test with HS 578T breast it was 108%; in the test with NCI/ADR-RES ovarian it was 103%.

On to `C[C@]12CCC(=O)C=C1CCC1C2[C@@H](O)C[C@@]2(C)C1CC[C@]2(O)C(=O)COC(=O)CCC(=O)O` (stereo partly specified), for which the growth in the test on SK-MEL-2 melanoma was 123%; in the test on EKVX NSCLC it was 78.7%; with SN12C renal it was 57.2%; in the test with UO-31 renal, 84.1%; in the test on ACHN renal, 102%; in the test on CAKI-1 renal it was 81.1%. Moreover, the growth was 118% with A498 renal; 64.9% in the test with CCRF-CEM leukemia; 115% in the test on MOLT-4 leukemia; 105% with SR leukemia; 63.6% in the test on RPMI-8226 leukemia; 95.6% in the test on OVCAR-8 ovarian. For the same molecule, the growth was 99.4% with OVCAR-5 ovarian; 102% in the test on OVCAR-4 ovarian; 89% in the test on SK-OV-3 ovarian; 93.6% in the test with IGROV1 ovarian; 123% with OVCAR-3 ovarian; 138% with HS 578T breast. In the test with NCI/ADR-RES ovarian, the growth is 95.7%.

Turning to `CCOC(=O)CCC(=O)O[C@H]1[C@H](O[C@@H]2[C@@H](C)[C@H](O[C@H]3C[C@@](C)(OC)[C@@H](O)[C@H](C)O3)[C@@H](C)C(=O)O[C@H](CC)[C@@](C)(O)[C@H](O)[C@@H](C)C(=O)[C@H](C)C[C@@]2(C)O)O[C@H](C)C[C@@H]1N(C)C`, the growth in the test with SK-MEL-2 melanoma is 121%; with EKVX NSCLC it was 100%; with SN12C renal it was 101%; with UO-31 renal, 67.7%; in the test with ACHN renal it was 96.4%; in the test with CAKI-1 renal it was 93.2%. Also, the growth is 120% in the test with A498 renal; 91.4% in the test with CCRF-CEM leukemia; 94.2% in the test with MOLT-4 leukemia; 92% in the test on SR leukemia; 97.2% in the test with RPMI-8226 leukemia; 106% with OVCAR-8 ovarian. Also, the growth is 106% in the test on OVCAR-5 ovarian; 110% in the test with OVCAR-4 ovarian; 113% in the test on SK-OV-3 ovarian; 92.8% with IGROV1 ovarian; 125% in the test on OVCAR-3 ovarian; 113% with HS 578T breast. Also, in the test on NCI/ADR-RES ovarian, the growth was 108%.

As for `CCSCC1CC(O)(c2ccccc2)C(c2ccccc2)C(c2ccc(Cl)cc2)O1` (stereo unspecified), the growth was 16.9% with SK-MEL-2 melanoma; -4.64% (active) in the test on EKVX NSCLC; -49.9% (active) with SN12C renal; 11.9% with UO-31 renal; 22.8% in the test with ACHN renal; -51.3% (active) with CAKI-1 renal. The growth in the test on A498 renal was -13.3% (active); in the test on CCRF-CEM leukemia, 13.3%; with RPMI-8226 leukemia, 4.54% (active); in the test with OVCAR-8 ovarian it was -11.2% (active); in the test on OVCAR-5 ovarian it was 24.7%; in the test with OVCAR-4 ovarian, 33.8%. The growth was 9.49% (active) with SK-OV-3 ovarian; 32.6% in the test on IGROV1 ovarian; -26.4% (active) in the test on OVCAR-3 ovarian; -11% (active) in the test with HS 578T breast; 17.1% with NCI/ADR-RES ovarian.

As for `O=C1NCCc2c1noc2-c1ccccc1`, the growth in the test on SK-MEL-2 melanoma is 101%; with EKVX NSCLC, 97.8%; in the test on SN12C renal, 109%; in the test on UO-31 renal, 88.2%; in the test on ACHN renal it was 106%; in the test with A498 renal, 105%. The growth in the test on CCRF-CEM leukemia was 109%; in the test on MOLT-4 leukemia, 97.5%; in the test with SR leukemia, 103%; in the test with RPMI-8226 leukemia, 113%; with OVCAR-8 ovarian, 109%; in the test with OVCAR-5 ovarian, 103%. The growth in the test with SK-OV-3 ovarian is 91.3%; with IGROV1 ovarian, 99.5%; in the test on OVCAR-3 ovarian, 113%; in the test with HS 578T breast, 111%; with NCI/ADR-RES ovarian it was 98.6%.

Turning to `c1ccc2nc(Cn3c[n+](Cc4ccc5ccccc5n4)c4ccccc43)ccc2c1`, the growth was 28.9% in the test on SK-MEL-2 melanoma; 74.7% with EKVX NSCLC; 22.7% with SN12C renal; 79.5% in the test with UO-31 renal; 103% with ACHN renal; 51.1% in the test on A498 renal. Further, the growth in the test with CCRF-CEM leukemia was 34.9%; in the test with MOLT-4 leukemia, 31.9%; in the test on SR leukemia, 14.7%; with RPMI-8226 leukemia it was -6.43% (active); with OVCAR-8 ovarian, 29.9%; in the test with OVCAR-5 ovarian it was 71.1%. Also, the growth is 22.7% in the test on OVCAR-4 ovarian; 57.4% with SK-OV-3 ovarian; 34.8% in the test with IGROV1 ovarian; 23.8% with OVCAR-3 ovarian; 60.5% in the test with HS 578T breast.

Turning to `O=C1OC(Oc2ccccc2)(c2ccccc2)c2ccccc21` (stereo unspecified), the growth in the test with SK-MEL-2 melanoma is 104%; in the test with EKVX NSCLC, 133%; with SN12C renal it was 110%; in the test on UO-31 renal, 102%; with ACHN renal, 102%; in the test with CAKI-1 renal, 87.4%. In addition, the growth in the test with A498 renal is 79.9%; in the test on CCRF-CEM leukemia, 103%; in the test with MOLT-4 leukemia, 76%; with SR leukemia it was 79.1%; in the test with OVCAR-8 ovarian, 102%; with OVCAR-5 ovarian it was 99.6%. In addition, the growth in the test on SK-OV-3 ovarian is 106%; in the test with IGROV1 ovarian it was 107%; in the test on OVCAR-3 ovarian, 97%; in the test on HS 578T breast, 101%.
